About 1,100 (1.7%) of roughly 63,000 compounds were called active. Cut-off read from the data, not from the text of the source: active = cytotoxicity above about 50%; inactive = the rest. What follows is part of a selection rich in actives, with near analogues and random picks from the rest. Potency and affinity values are given separately.

The text below walks through data of PubChem BioAssay AID430 (Sanford-Burnham Center for Chemical Genomics, 2006).

The assay is described as follows: HPDE-C7 pancreatic duct cell viability loss – fluorescence, HTS (AID 430).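 Note: cells exposed to compound for 48 hours before viability readout; 0% = vehicle and 100% = reference cytotoxic drug.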 Particulars: HPDE-C7 pancreatic duct cells viability, at 10 µM, active compounds read high.
Regarding `COc1ccc(N2CCN(Cc3cc(=O)oc4ccc(Cl)cc34)CC2)cc1`, the cytotoxicity was -1.8% (inactive).

For the compound `CCOC(=O)/C=C1\NC(C)(C)Cc2cc(OC)c(O)cc21`, the cytotoxicity was 1.4% (inactive).

As for `Cc1ccccc1-c1noc(-c2cccs2)n1`, the cytotoxicity was -7.3% (inactive).

Consider `O=C(COC(=O)CSCC(=O)N1CCCCC1)NCc1ccc(F)cc1`, for which the cytotoxicity was -5.4% (inactive). Regarding `Cn1c(=O)c2cc(S(=O)(=O)NCCC(=O)N3CC=C(c4ccccc4)CC3)ccc2n(C)c1=O`, the cytotoxicity is -11.2% (inactive).

With `CCOC(=O)CCNC(=O)CNC(=O)OCc1ccccc1`, the cytotoxicity is -3.8% (inactive). To `Cc1ccc(-c2cc(-c3ccccc3)c(C#N)c(N)n2)o1` belongs 29.8% (inactive). In the case of `COc1ccc(N(C(=O)CNC(=O)c2ccco2)C(C(=O)NC2CCCCC2)c2ccco2)cc1` (stereo not given), the cytotoxicity was -2.6% (inactive).

On to `Cc1csc2ncc(C(=O)Nc3ccccc3F)c(=O)n12`, for which the cytotoxicity was 51.2% (active).

`COCCn1c(N)c(S(=O)(=O)c2cccs2)c2nc3ccccc3nc21`: the cytotoxicity is 5% (inactive). `CC(C)c1nc(SCc2c(F)cccc2Cl)c2c(=O)n(C)c(=O)n(C)c2n1`: the cytotoxicity is 77.1% (active). Take `O=C(Oc1cccc(Br)c1)c1cccnc1`: the cytotoxicity is -5% (inactive). In the case of `C/C(CC(O)c1ccc2ccccc2n1)=N/O` (stereo not given), the cytotoxicity was 0.7% (inactive).

Turning to `O=C(O)CCC(=O)N1CCc2cc(S(=O)(=O)NC3CCCc4ccccc43)ccc21` (stereo not given), the cytotoxicity was 3.4% (inactive). To `OCc1cn(-c2ccccc2)nc1-c1ccc2c(c1)OCCO2` belongs -21.5% (inactive).

Regarding `Cc1ccc(-n2c3c(cc(C(=O)Nc4cccc(C)n4)c2=O)C(=O)CCC3)cc1`, the cytotoxicity is -27.7% (inactive).

`CCCc1ccc(Oc2cn[nH]c2-c2ccc(O)cc2O)cc1`: the cytotoxicity is 44.2% (inactive). With `Cc1ccc(C2CC(=O)NC(SCc3ccccc3)=C2C#N)o1` (stereo not given), the cytotoxicity is 10.6% (inactive). For `N#CC1=C(N)Oc2cc(N)ccc2C1C1CC=CCC1` (stereo not given), the cytotoxicity is 59.8% (active). Then `COc1cc(-c2nnc(-c3cccs3)o2)cc(OC)c1OC`, with -21.3% (inactive). Then `O=C(Cn1nnc(-c2cccc(C(F)(F)F)c2)n1)NC1CCCC1`, with 8.5% (inactive); and `O=C(COC(=O)C1CCN(C(=O)c2ccc(Cl)cc2)CC1)c1ccco1`, with 1.1% (inactive); and `O=S(=O)(c1ccc(F)c(Cl)c1)N1CCCC1`, with 11.7% (inactive). Regarding `Cc1cc(C(=O)NCCCN2CCN(C3CCCCC3)CC2)n(-c2ccccc2)n1`, the cytotoxicity was 1.4% (inactive).

As for `Cc1cc(C(=O)N2CCN(c3cccc(Cl)c3)CC2)c(C)o1`, the cytotoxicity was 53.3% (active). Turning to `CCN1CCN(c2cc(=O)n(C3CCCCC3)c(=O)[nH]2)CC1`, the cytotoxicity is -14.2% (inactive). To `COc1ccc(C(=O)CCN2CCCCCC2)cc1` belongs 19.8% (inactive); to `O=c1[nH]c(Cc2ccccc2)nc2c1oc1ccccc12`, -7.5% (inactive); to `CCCc1cc(=O)oc2cc(C)cc(OC(=O)c3ccco3)c12`, 11.7% (inactive). For `COc1c(Cl)cc(Cl)cc1/C=N/n1cnnc1`, the cytotoxicity is -1.3% (inactive). To `CCOC(=O)c1ccc2ncc(C(=O)OCC)c(NCCCN3CCOCC3)c2c1` belongs 3% (inactive); to `O=C(c1ccccc1F)N1CCN(S(=O)(=O)c2ccc(S(=O)(=O)N3CCCCC3)cc2)CC1`, -2.6% (inactive); to `CCCn1c(CN2CCN(C(=O)OCC)CC2)nc2c1c(=O)n(C)c(=O)n2C`, -8.2% (inactive). On to `c1ccc(-c2nn3c(Cn4nnc5ccccc54)nnc3s2)nc1`, for which the cytotoxicity is -48.7% (inactive). Then `CN(Cc1nnc(SCC(=O)NCCc2ccccc2)n1C)S(=O)(=O)c1ccccc1`, with -11.2% (inactive); and `Cc1cc(=O)n2c3c(sc2n1)C(=O)N(Cc1ccccc1)C3=O`, with 3.8% (inactive). As to `Cc1cccnc1Nc1nc(-c2ccc(O)cc2O)cs1`, the cytotoxicity is 67.2% (active). Then `Cc1ccc(-n2c(SCC(N)=O)nnc2-c2cccnc2)c(C)c1`, with -1.8% (inactive).

For `O=C(CCN1CCN(CCC(=O)c2ccccc2)CC1)c1ccccc1`, the cytotoxicity was -22.9% (inactive). Consider `O=C(NC1CCCCC1)C(c1ccc(F)cc1)N(Cc1ccco1)C(=O)Cn1nnc2ccccc21` (stereo not given), for which the cytotoxicity is -13.1% (inactive). To `Cc1cc(Cl)c2c(c1)[C@]1(C(=O)N2)[C@@H]2C(=O)N(Cc3ccccc3)C(=O)[C@@H]2[C@@H]2CCCN21` belongs -13.3% (inactive); to `CCOC(=O)c1[nH]c(C)c(C(=O)N2CCN(c3cccc(Cl)c3)CC2)c1C`, 13.5% (inactive). As for `CCCOCCOC(=O)c1[nH]c2c(c1C)C(=O)CC(c1cc(OC)ccc1OC)C2` (stereo not given), the cytotoxicity is 60.7% (active). To `O=C(NCc1ccc2c(c1)OCO2)c1ccc2c(=O)n(C3CCCC3)c(=O)[nH]c2c1` belongs 2.7% (inactive); to `COc1ccccc1-c1nnc(SCC(=O)Nc2c(Cl)cccc2Cl)o1`, -1.3% (inactive); to `O=C(Cn1cnc2ccccc2c1=O)NCc1ccco1`, -1% (inactive). To `CCCC(=O)Nc1sc2c(c1C#N)CCCC2` belongs 2.6% (inactive); to `COc1cc(NS(=O)(=O)c2cc(C)ccc2OC)c(OC)cc1Cl`, -0.5% (inactive). To `O=C(CSc1nc2ccccc2c(=O)n1Cc1ccco1)NCc1ccccc1` belongs 58.8% (active); to `O=C(c1ccco1)N1CCN(Cc2ccc(Cl)cc2)CC1`, -3.7% (inactive).

Regarding `O=c1cc(-c2ccccc2)[nH]c2ccccc12`, the cytotoxicity was 60.9% (active). Then `O=C(O)C1C2C=CC3(CN(Cc4ccncc4)C(=O)C13)O2` (stereo not given), with -13.4% (inactive); and `C=CCOC(=O)C1=C(C)OC(N)=C(C#N)C1c1ccccc1F` (stereo not given), with 6.1% (inactive); and `Cc1cc(=O)[nH]c(SCC(=O)NCc2ccco2)n1`, with -38.4% (inactive).

For `Cc1ccc(N2C(=O)C(Cl)=C(Nc3c(C)n(C)n(-c4ccccc4)c3=O)C2=O)cc1`, the cytotoxicity is -0.2% (inactive). To `COc1ccccc1NS(=O)(=O)c1ccc(NC(C)=O)cc1` belongs -0.5% (inactive); to `O=C(COc1cc(Cl)c(Cl)cc1Cl)Nc1ccncc1`, 14.9% (inactive). Consider `CCC1CCCCN1S(=O)(=O)c1ccc(C(=O)Nc2nnc(-c3ccccc3Cl)o2)cc1` (stereo not given), for which the cytotoxicity is 67.6% (active). For `O=C(O)c1[nH]c2ccc(Cl)cc2c1CC(=O)N1CCN(C(=O)c2ccco2)CC1`, the cytotoxicity was -1% (inactive). For `CCCC(=O)Nc1cc(-c2nn(C)c(=O)c3ccccc23)ccc1N1CCCCC1`, the cytotoxicity was -10.2% (inactive). For the compound `Cc1ccc(OCc2nc(-c3ccccn3)no2)c(Br)c1`, the cytotoxicity was 12.5% (inactive). To `N#Cc1nc(-c2ccc(OCc3ccccc3)cc2)oc1NCc1cccnc1` belongs 0.6% (inactive); to `O=C(Nc1cc(C(F)(F)F)ccc1N1CCOCC1)c1cccnc1`, 4.3% (inactive). Then `CC(C)Cn1c(=O)c(C(=O)Nc2cnccn2)c(O)c2ccccc21`, with 29.3% (inactive); and `Cc1cc(C)n(CC(=O)n2c3c(c4ccccc42)CCCC3)n1`, with -18.6% (inactive). Consider `O=C(CCCN1CCOCC1)c1ccc2c(c1)OCCO2`, for which the cytotoxicity was 7.8% (inactive). `CCCN(S(=O)(=O)c1ccc(OCC)cc1)S(=O)(=O)c1cccs1`: the cytotoxicity was -20.2% (inactive). Then `O=C(NC1CCCc2ccccc21)C1CCCO1` (stereo not given), with 2% (inactive); and `O=C(Nc1cnn(Cc2ccc(F)cc2)c1)c1cc2nc(-c3ccco3)cc(C(F)(F)F)n2n1`, with 38.9% (inactive). For the compound `COc1cc(C2c3c(n[nH]c3C)C(=O)N2c2ccc(C)cc2)ccc1O` (stereo not given), the cytotoxicity is 53.1% (active).

In the case of `Cc1c(C(=O)NCCc2ccccc2)oc2ccc(S(=O)(=O)N3CCOCC3)cc12`, the cytotoxicity was -7.6% (inactive). To `CC(C)(C)c1cc(CN2CCN(CCO)CC2)cc(C(C)(C)C)c1O` belongs -9.7% (inactive); to `CCOc1ccc(-c2nnn(CC(=O)Nc3cc(OC)ccc3OC)n2)cc1OCC`, 69.5% (active); to `COc1ccc(C2=NOC(C(=O)NCc3ccco3)C2)cc1OC` (stereo not given), 38.7% (inactive). To `CC1CCCN(S(=O)(=O)c2ccc(NC(=O)c3cccc(-n4cnnn4)c3)cc2)C1` (stereo not given) belongs 18.2% (inactive). To `Cc1cccc(OCCCCCNCCO)c1` belongs 9.6% (inactive). Take `O=C(Nc1ccccc1N1CCN(c2ccc(F)cc2)CC1)C1CCCCC1`: the cytotoxicity is -6.3% (inactive).

Turning to `Cc1ccc(SCCC(=O)NCC2CCCO2)cc1` (stereo not given), the cytotoxicity is -5.9% (inactive). In the case of `O=C(O)C1CC=CCC1C(=O)Nc1ccc(S(=O)(=O)N2CCCc3ccccc32)cc1` (stereo not given), the cytotoxicity was 30.6% (inactive). As to `CCOc1ccccc1N1CC(O)=C(c2nc3ccccc3s2)C1=N`, the cytotoxicity was 65.2% (active). To `O=C(Cn1nnc(-c2ccc(N3CCOCC3)cc2)n1)OC1CCCCC1` belongs -25.2% (inactive). Then `COc1cccc(C2CC(=O)Nc3cc4c(cc32)OCCO4)c1OC(C)C` (stereo not given), with 27.3% (inactive); and `Cc1cccc(-n2c(SCC(=O)Nc3ccc4c(c3)OCO4)nnc2-c2ccoc2C)c1`, with 65.5% (active); and `CCC(C(=O)NC1CCCC1)N(C(=O)Cn1nnc(-c2ccc(OC)c(OC)c2)n1)C1CCCCC1` (stereo not given), with -12.1% (inactive). As for `COc1ccc(-c2oc(/N=C/N3CCOCC3)c(C#N)c2-c2ccc(OC)cc2)cc1`, the cytotoxicity is -7.7% (inactive). To `CCCCNC(=O)c1c(N)n(/N=C/c2ccccn2)c2nc3ccccc3nc12` belongs 50.5% (active); to `C=C1[C@@H](C)C2[C@H](Cc3ccccc3)NC(=O)[C@]23OC(=O)CC[C@H](O)CCC[C@H](C)C/C=C/[C@H]3[C@@H]1O` (stereo not given in full), 67.8% (active).

Consider `Cc1ccc2c(c1)nnn2C1CCN(C(=O)C2CCCCC2)CC1`, for which the cytotoxicity is -12.5% (inactive). As to `O=C(Nc1cccnc1)c1ccc(COc2ccccc2Br)o1`, the cytotoxicity is 23.7% (inactive). To `CC1=C(C(=O)OCc2ccccc2)C(c2ccco2)C2=C(CC(C)(C)CC2=O)N1` (stereo not given) belongs 22.7% (inactive).

Turning to `CCOc1ccc(S(=O)(=O)N2Cc3ccccc3CC2C(=O)NCCCn2ccnc2)cc1` (stereo not given), the cytotoxicity is 1.9% (inactive). Regarding `CC1(N2CCCCC2)CC2(O)C(=[N+]1[O-])CCC/C2=N\O` (stereo not given), the cytotoxicity was -1.5% (inactive). To `Cc1ccc(S(=O)(=O)c2cc3c(=O)n4ccccc4nc3n(Cc3ccco3)c2=N)cc1` belongs 21.9% (inactive); to `OCc1ccnc2c(O)cccc12`, -13.3% (inactive). `CCOc1ccccc1NC(=O)CN(c1ccc(C)cc1)S(=O)(=O)c1c(C)noc1C`: the cytotoxicity is -19.7% (inactive). On to `CC(C)C(=O)Nc1cccc(NC(=O)c2cccnc2)c1`, for which the cytotoxicity is -3.2% (inactive).

`COc1cc(OC)cc(C(=O)NC2CCN(Cc3nnnn3Cc3cccs3)CC2)c1`: the cytotoxicity is -7.1% (inactive). Then `COc1ccc(-c2nnc(SCc3ncc(-c4ccccc4)o3)o2)cc1`, with -2.9% (inactive); and `O=S(=O)(NCc1cccs1)c1cccc2cccnc12`, with -9.6% (inactive). With `N#Cc1ccc(CSc2nnc(-c3cnccn3)o2)cc1`, the cytotoxicity was -3% (inactive).
